For 34 compounds, outcome and AC50 results are on record in PubChem BioAssay (EPA / NIEHS).

A word on the AC50: it is the midpoint of the concentration-response curve, whichever way the signal moves.

Assay [1] is described as follows: TOX21_p53_BLA_p2_viability: Viability Assessment in the Tox21 HCT-116 p53 Agonism Beta-lactamase Assay, Phase 2 (AID 2283591).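 Note: actives lower the ATP signal meaning cytotoxicity.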 In a few lines: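 HCT116 p53-bla cells, 4000/well, dosed after 5 h plating (217-fold dilution of DMSO stocks) and incubated 16 h at 37C. Viability taken as cellular ATP by CellTiter-Glo luminescence after 30 min RT; signal loss marks cytotoxicity.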

In assay [2] the target is Cellular tumor antigen p53 (Homo sapiens) (UniProt P04637). As to the kind of experiment: TOX21_p53_BLA_p2_ratio: Tox21 HCT-116 p53 Agonism Beta-lactamase Assay, Ratio, Phase 2 (AID 2283592). In a few lines: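 First, HCT116 reporter cells settle for 5 h at 37C. Next, DMSO compound solutions are pinned in (217-fold dilution) and left 16 h. Finally, CCF4-AM substrate is loaded 2 h at room temperature and the 460/530 nm ratio read.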

Assay [3] is described as follows: TOX21_p53_BLA_p3_viability: Viability Assessment in the Tox21 HCT-116 p53 Agonism Beta-lactamase Assay, Phase 3 (AID 2283593).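 Note: cells exposed to compound for 16 h before reading.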 In a few lines: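 HCT116 cells, 4000/well, dosed 5 h after plating by pin transfer (217-fold dilution from DMSO stock) and incubated 16 h at 37C, 5% CO2. Viability read as ATP luminescence with CellTiter-Glo after 30 min at room temperature.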

In assay [4] the target is Cellular tumor antigen p53 (Homo sapiens) (UniProt P04637). The experiment in a line: TOX21_p53_BLA_p3_ratio: Tox21 HCT-116 p53 Agonism Beta-lactamase Assay, Ratio, Phase 3 (AID 2283596). In a few lines:
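Cells were seeded at 4000/well, rested 5 h at 37C, then dosed with DMSO compound solutions (217-fold dilution) for 16 h. CCF4-AM substrate was loaded for 2 h at room temperature, and the 460/530 nm emission ratio was fitted for gain of signal versus DMSO.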

Assay [5] shares this target. As to the kind of experiment: TOX21_p53_BLA_p5_ratio: Tox21 HCT-116 p53 Agonism Beta-lactamase Assay, Ratio, Phase 5 (AID 2283599). In a few lines:
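HCT-116 p53-bla cells (4000/well) plated 5 h, dosed with compound (217-fold DMSO dilution) for 16 h at 37 C; CCF4-AM substrate 2 h at room temperature. Activity is the 460/530 nm emission ratio (405 nm excitation), fitted in gain-of-signal direction versus DMSO.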

Assay [6] can be described thus: TOX21_p53_BLA_p5_viability: Viability Assessment in the Tox21 HCT-116 p53 Agonism Beta-lactamase Assay, Phase 5 (AID 2283600). In a few lines: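 Decreased CellTiter-Glo luminescence denotes lost viability. Exposure: 16 h at 37C, 5% CO2, with compounds from DMSO stocks diluted 217-fold in wells of 4000 cells.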
Assay [7] can be described thus: TOX21_p53_BLA_p4_viability: Viability Assessment in the Tox21 HCT-116 p53 Agonism Beta-lactamase Assay, Phase 4 (AID 2283597).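 Note: hits lower the luminescence signal meaning cytotoxicity.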 In a few lines: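 4000 HCT116 cells per well; 5 h attachment; compounds from DMSO, 217-fold dilution; 16 h at 37C. Then CCF4-AM, 2 h RT, followed by CellTiter-Glo, 30 min RT, luminescence. Decrease = cytotoxicity.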
In assay [8] the target is Cellular tumor antigen p53 (Homo sapiens) (UniProt P04637). As to the kind of experiment: TOX21_p53_BLA_p4_ratio: Tox21 HCT-116 p53 Agonism Beta-lactamase Assay, Ratio, Phase 4 (AID 2283601). In a few lines: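 HCT-116 p53 beta-lactamase reporter cells (4000/well) preincubated 5 h, then compound (217-fold dilution of DMSO stock) for 16 h at 37C. CCF4-AM substrate added 2 h at room temperature; 460/530 nm emission ratio fitted upward versus DMSO.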

Results filed as inconclusive are left out. Activity calls are given as the source filed them. Rule for the calls: active = hit-call score of the fitted dose curve at least 0.9, where 1 is the maximum; inconclusive = response in the unintended direction; inactive = score below 0.9.

Cellular tumor antigen p53 (Homo sapiens), sequence (P04637 whole entry, looked up): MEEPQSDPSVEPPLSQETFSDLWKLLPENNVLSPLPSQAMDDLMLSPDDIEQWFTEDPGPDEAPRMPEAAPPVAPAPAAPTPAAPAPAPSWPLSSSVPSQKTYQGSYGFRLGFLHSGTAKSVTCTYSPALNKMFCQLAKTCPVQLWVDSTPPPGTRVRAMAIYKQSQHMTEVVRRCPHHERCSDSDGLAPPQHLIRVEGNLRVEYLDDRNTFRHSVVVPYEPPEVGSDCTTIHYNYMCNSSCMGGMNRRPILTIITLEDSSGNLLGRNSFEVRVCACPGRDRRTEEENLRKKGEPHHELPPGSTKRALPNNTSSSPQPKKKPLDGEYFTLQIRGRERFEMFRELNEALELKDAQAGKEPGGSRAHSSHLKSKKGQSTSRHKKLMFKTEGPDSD

Regarding `COc1cc(Cc2cnc(N)nc2N)cc(OC)c1OC`, the call in assay [1], in assay [2], in assay [3], in assay [4], in assay [5] and in assay [6] was inactive.
As to `CCn1cc(C(=O)O)c(=O)c2cnc(N3CCCC3)nc21`, the result in assay [1], in assay [2], in assay [3], in assay [4], in assay [5] and in assay [6] was inactive.
Turning to `CCCCCCCCCCCCCCCC(=O)OCC(COC(=O)CCCCCCCCCCCCCCC)OC(=O)CCCCCCCCCCCCCCC`, the call in assay [1], in assay [2], in assay [3], in assay [4], in assay [5] and in assay [6] was inactive.
For the compound `CCc1nnc(NS(=O)(=O)c2ccc(N)cc2)s1`, the compound was called inactive in assay [1], in assay [2], in assay [3], in assay [4], in assay [5] and in assay [6].
Consider `CC(C)(c1ccc(Oc2ccc3c(c2)C(=O)OC3=O)cc1)c1ccc(Oc2ccc3c(c2)C(=O)OC3=O)cc1`, for which the outcome in assay [1], in assay [2], in assay [3], in assay [4] and in assay [5] was inactive.
In the case of `COC(=O)c1ccccc1Cl`, the call in assay [1], in assay [2], in assay [3], in assay [4], in assay [5] and in assay [6] was inactive.
In the case of `CC(=O)Oc1ccc(C(=C2CCCCC2)c2ccc(OC(C)=O)cc2)cc1`, the call in assay [1], in assay [2], in assay [3], in assay [4], in assay [7] and in assay [8] was inactive.
In the case of `Cc1occc1SSc1ccoc1C`, the result in assay [1], in assay [2], in assay [3], in assay [4], in assay [5] and in assay [6] was inactive.
`NCCc1cnc[nH]1`: the compound was classed as inactive in assay [1], in assay [2], in assay [3], in assay [4], in assay [5] and in assay [6].
Consider `COc1ccc(-c2ccc3cc(C(=O)O)ccc3c2)cc1C12CC3CC(CC(C3)C1)C2`, for which the compound was classed as inactive in assay [1], in assay [2], in assay [6] and in assay [8]. The half-maximal activity concentration (AC50) is 3.62 µM (active) in assay [3], 2.12 µM (active) in assay [4] and 6.67 µM (active) in assay [5].
On to `C1COC(NC(C2CC2)C2CC2)=N1`, for which the outcome in assay [1], in assay [2], in assay [3], in assay [4] and in assay [7] was inactive. In assay [8], the half-maximal activity concentration (AC50) is 39.6 µM (active).
In the case of `OC[C@@H](O)[C@@H](O[C@@H]1O[C@H](CO)[C@H](O)[C@H](O)[C@H]1O)[C@H](O)[C@@H](O)CO`, the call in assay [1], in assay [2], in assay [3], in assay [4], in assay [5] and in assay [6] was inactive. The outcome in assay [8] was inactive.
Turning to `CC(=C\c1ccccc1)/C=C1/SC(=S)N(CC(=O)O)C1=O`, the outcome in assay [1], in assay [2], in assay [3], in assay [4], in assay [5] and in assay [6] was inactive. For the same compound, in assay [8], the result was inactive.
Regarding `CCCNC(C)C(=O)Nc1ccccc1C` (stereo not given), the compound was classed as inactive in assay [1], in assay [2], in assay [3], in assay [4] and in assay [5].
For the compound `CCOC(=O)C1=C(C)NC(C)=C(C(=O)OCC)C1c1ccccc1/C=C/C(=O)OC(C)(C)C`, the half-maximal activity concentration (AC50) in assay [1] was 35.4 µM (active); in assay [2], 38.6 µM (active); in assay [3] it was 43 µM (active); in assay [4], 39.5 µM (active); in assay [5], 26.5 µM (active). Besides, the outcome in assay [6] and in assay [8] was inactive.
For the compound `NC(N)=NCC1COc2ccccc2O1` (stereo not given), the outcome in assay [1], in assay [2], in assay [3], in assay [4], in assay [5] and in assay [6] was inactive. Also, in assay [8], the result was inactive.
On to `Cc1ccccc1C#N`, for which the compound was classed as inactive in assay [1], in assay [2], in assay [3], in assay [4] and in assay [5].
Take `O=C(O)c1ccc(-n2nc(-c3ccccc3O)nc2-c2ccccc2O)cc1`: the call in assay [1], in assay [2], in assay [3], in assay [4], in assay [5] and in assay [6] was inactive. Further, in assay [8], the result was inactive.
On to `NC(=O)c1ccc([N+](=O)[O-])cc1`, for which the result in assay [1], in assay [2], in assay [3], in assay [4], in assay [5] and in assay [6] was inactive.
For `O`, the outcome in assay [1], in assay [2], in assay [3], in assay [4], in assay [7] and in assay [8] was inactive.
Regarding `C1CCN2C[C@@H]3C[C@@H](CN4CCCC[C@@H]34)[C@H]2C1`, the result in assay [1], in assay [2], in assay [3], in assay [4], in assay [7] and in assay [8] was inactive.
Consider `O=C(c1ccc(O)cc1)c1ccc(Cl)cc1`, for which the result in assay [1], in assay [3] and in assay [6] was inactive. For the same compound, the half-maximal activity concentration (AC50) was 70.5 µM (active) in assay [2], 80 µM (active) in assay [4], 74.9 µM (active) in assay [5] and 86.9 µM (active) in assay [8].
For `C=C(C)c1ccccc1`, the compound was classed as inactive in assay [1], in assay [2], in assay [3], in assay [4], in assay [5] and in assay [6]. For the same compound, the result in assay [8] was inactive.
For `CCN[C@@H]1C[C@H](N)[C@@H](OC2OC(CN)=CCC2N)[C@H](O)[C@H]1O[C@H]1OC[C@](C)(O)[C@H](NC)[C@H]1O` (stereo not given in full), the compound was classed as inactive in assay [1], in assay [2], in assay [3], in assay [4], in assay [5] and in assay [6]. Also, the outcome in assay [8] was inactive.
Turning to `C=CC(=O)CCCCC`, the compound was called inactive in assay [1], in assay [2], in assay [3], in assay [4], in assay [5] and in assay [6]. For the same compound, in assay [8], the outcome was inactive.
`CCN(CC)CCCN(c1ccccc1)C1Cc2ccccc2C1`: the AC50 in assay [1] is 9.12 µM (active); in assay [2], 23.3 µM (active); in assay [3] it was 26.6 µM (active); in assay [4] it was 36.3 µM (active); in assay [5], 36.7 µM (active); in assay [6], 30.6 µM (active). In addition, the AC50 in assay [8] was 23 µM (active).
With `COc1cc(NS(=O)(=O)c2ccc(N)cc2)nc(OC)n1`, the call in assay [1], in assay [2], in assay [3], in assay [4], in assay [5] and in assay [6] was inactive. Also, the outcome in assay [8] was inactive.
With `CCCCCCCCCCCCCCCCCC(=O)[O][Al]`, the compound was called inactive in assay [1], in assay [2], in assay [3], in assay [4], in assay [5] and in assay [6]. Besides, the result in assay [8] was inactive.
Consider `CCOc1nc2cccc(C(=O)O)c2n1Cc1ccc(-c2ccccc2-c2nn[nH]n2)cc1`, for which the AC50 is 21.9 µM (active) in assay [1]; 28.7 µM (active) in assay [2]; 35.8 µM (active) in assay [3]; 43.3 µM (active) in assay [4]; 44.3 µM (active) in assay [5]; 38.2 µM (active) in assay [6]. Moreover, the outcome in assay [8] was inactive.
As to `CC(C)C[C@@H](NC(=O)[C@@H](O)[C@H](N)Cc1ccccc1)C(=O)O`, the outcome in assay [1], in assay [2], in assay [3], in assay [4], in assay [5] and in assay [6] was inactive. Further, the result in assay [8] was inactive.
On to `C=CC(=O)OCCOc1ccccc1`, for which the compound was called inactive in assay [1], in assay [2], in assay [3], in assay [4], in assay [5] and in assay [6]. In assay [8], the outcome was inactive.
In the case of `CCCCc1nc(Cl)c(CO)n1Cc1ccc(-c2ccccc2-c2nn[nH]n2)cc1`, the compound was called inactive in assay [1], in assay [2], in assay [3], in assay [4], in assay [5] and in assay [6]. Also, the outcome in assay [8] was inactive.
As to `C1CCC(C(CC2CCCCN2)C2CCCCC2)CC1` (stereo not given), the AC50 in assay [1] is 18.2 µM (active); in assay [2] it was 26.5 µM (active); in assay [3], 33.3 µM (active); in assay [4], 43.1 µM (active); in assay [5] it was 43.7 µM (active); in assay [6], 34 µM (active). For the same compound, in assay [8], the AC50 was 20.5 µM (active).
For the compound `CC(C)(C)OC(=O)c1ccccc1C(=O)O`, the compound was called inactive in assay [1], in assay [2], in assay [3], in assay [4], in assay [5] and in assay [6]. For the same compound, in assay [8], the result was inactive.
